These results are taken from PubChem BioAssay (EPA / NIEHS).

The nature of assay [1]: CCTE_Shafer_MEA_acute_per_network_burst_electrodes_number_mean: CCTE's Neural Acute Assay for Mean Number of Electrodes in a Network Burst, Shafer Lab (AID 2284021).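 Further: curves fitted for decreases only so hits reduce electrodes per burst.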 An outline of the steps: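 Readout: % change in mean electrodes active per network burst, post- vs pre-treatment, each well. Spikes detected at 8x rms noise after 300-5000 Hz band-pass; rat cortical cultures, DIV 13/15, compounds 0.03-40 uM, DMSO baseline.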

Assay [2] in a line: CCTE_Shafer_MEA_acute_network_burst_percentage: CCTE's Neural Acute Assay for Percentage of Network Bursts, Shafer Lab (AID 2284022).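 Further: curves fitted for loss so actives lower network burst percentage.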 An outline of the steps: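 Rat cortical cultures, DIV 13/15; 20 min equilibration, 40 min baseline, compound 0.03-40 uM, 40 min recording, 37 C. Spikes: 300-5000 Hz band-pass, threshold 8x rms noise. Readout: % change in network-burst spike fraction; loss direction vs DMSO.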

Assay [3] is described as follows: CCTE_Shafer_MEA_acute_cross_correlation_area: CCTE's Neural Acute Assay for Area of Cross Correlation, Shafer Lab (AID 2284024).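 Further: area under pooled inter-electrode spike cross-correlation near zero lag as percent change from own baseline; curves fitted for loss of cross-correlation area so actives lower synchrony.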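 On outcome: rat primary cortical neuron networks on 48-well MEA at DIV 13 or 15 with 40 min exposure.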 An outline of the steps:
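Rat cortical cultures, DIV 13/15, MEA; spikes detected at 8x rms noise (300-5000 Hz band-pass). Compound 0.03-40 uM, ≥3 wells each. Readout: % change in pooled inter-electrode cross-correlation area vs own baseline; DMSO negative control.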

The nature of assay [4]: CCTE_Shafer_MEA_acute_synchrony_index: CCTE's Neural Acute Assay for Synchrony, Shafer Lab (AID 2284027).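 Further: network synchrony index of spontaneous spiking in primary rat cortical neurons on MEAs; fitted for loss of signal so actives lower synchrony relative to DMSO.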 An outline of the steps: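 Plates equilibrated 20 min at 37 C, baseline recorded 40 min, compound (0.03-40 uM) added, then 40 min more recorded. Cells: primary rat cortical neurons, DIV 13 or 15. Per-well synchrony index change analysed in negative direction against DMSO.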

Assay [5] addresses Estrogen receptor (Homo sapiens) (UniProt P03372). The assay can be described thus: CCTE_Deisenroth_AIME_384WELL_LUC_Active: CCTE's 384-well Estrogen Receptor Transactivation Assay with AIME metabolic competence (ERTA luciferase; metabolism positive), Deisenroth Lab (AID 2284030; active means hit-call score of the fitted dose curve at least 0.9, where 1 is the maximum). An outline of the steps: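 Readout: bioluminescent luciferase induction in VM7Luc4E2 cells 24 hour after receiving medium from a 2 h rat hepatic S9 (induced, alginate microsphere) metabolism step. Concentrations 0.002 - 200 uM; activity scaled to 17beta-estradiol positive control.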

A short description of assay [6]: CCTE_Shafer_MEA_dev_firing_rate_mean: CCTE's Neural Network Formation Assay for Mean Firing Rate, Shafer Lab (AID 2284031). An outline of the steps: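 Steps: seed rat cortical cells (1.5 x 10^5/well) with laminin on PEI-coated MEA; dose day 0; record DIV 5/7/9/12, full media and compound exchange after DIV 5 and 9 recordings; compute well-mean firing rate AUC.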

A short description of assay [7]: CCTE_Deisenroth_AIME_384WELL_CTox_Active: Cytotoxicity Assessment (CTOX) in CCTE's 384-well Estrogen Receptor Transactivation Assay with AIME metabolic competence (metabolism positive), Deisenroth Lab (AID 2284037; active means hit-call score of the fitted dose curve at least 0.9, where 1 is the maximum;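 further: chemicals first conditioned 2 h by alginate-bound induced rat liver S9 before cells; activity means signal loss indicating cell death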). An outline of the steps: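 Chemicals pre-incubated 2 hours with alginate-immobilised phenobarbital/beta-naphthoflavone-induced male Sprague Dawley rat liver S9, then conditioned medium applied 24 hour to VM7Luc4E2 cells. Viability by fluorogenic protease substrate; 10-point series 0.002 - 200 uM.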

Assay [8] concerns the target Estrogen receptor (Homo sapiens) (UniProt P03372). The assay can be described thus: CCTE_Deisenroth_AIME_384WELL_LUC_Inactive: CCTE's 384-well Estrogen Receptor Transactivation Assay without AIME metabolic competence (ERTA luciferase; metabolism negative), Deisenroth Lab (AID 2284038; active means hit-call score of the fitted dose curve at least 0.9, where 1 is the maximum;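 further: hits raise estrogen receptor luciferase signal so potencies reflect agonists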). An outline of the steps: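 VM7Luc4E2 ER transactivation, luciferase bioluminescence after 24 h, using medium pre-incubated 2 h with S9-free alginate microspheres. Concentrations 0.002–200 uM; gain of signal fitted relative to 17beta-estradiol.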

A short description of assay [9]: CCTE_Deisenroth_AIME_384WELL_CTox_Inactive: Cytotoxicity Assessment (CTOX) in CCTE's 384-well Estrogen Receptor Transactivation Assay without AIME metabolic competence (metabolism negative), Deisenroth Lab (AID 2284039; active means hit-call score of the fitted dose curve at least 0.9, where 1 is the maximum;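 further: cell viability via live-cell protease substrate cleaved to fluorescent probe; cells exposed 24 h to medium preincubated 2 h with alginate-water beads without S9; loss of fluorescence signal means loss of viability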). An outline of the steps:
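Fluorescent protease-substrate viability readout after 24 h exposure of VM7Luc4E2 cells to conditioned medium. Chemicals (0.002–200 uM) first sat 2 h over alginate-water beads, no S9. Data fitted bidirectionally, loss of signal meaning viability loss.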

A short description of assay [10]: CCTE_Shafer_MEA_dev_active_electrodes_number: CCTE's Neural Network Formation Assay for Number of Active Electrodes, Shafer Lab (AID 2284040; active means hit-call score of the fitted dose curve at least 0.9, where 1 is the maximum). An outline of the steps: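 Counts electrodes per well firing at least 5 spikes/min, recorded on days 5, 7, 9 and 12 in rat cortical cultures dosed continuously from plating (treatment refreshed DIV 5, 9). Value is the area under the curve over recordings, fitted downward relative to DMSO.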

Assay [11] deals with Estrogen receptor (Homo sapiens) (UniProt P03372). The assay can be described thus: CCTE_Deisenroth_AIME_384WELL_LUC_Shift: CCTE's 384-well Estrogen Receptor Transactivation Assay with AIME metabolic competence data shift (ERTA luciferase; difference in metabolism positive and negative), Deisenroth Lab (AID 2284041).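 Further: shift is response with S9 minus without S9 so positive means metabolism raised ER signal.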 An outline of the steps:
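Chemicals (0.002–200 uM, 10 points) pre-incubated 2 h with alginate-encapsulated induced male Sprague Dawley rat liver S9 or S9-free, then medium applied 24 h to VM7Luc4E2 cells; luciferase. Endpoint is per-concentration difference, S9-positive minus negative.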

Assay [12] is described as follows: CCTE_Shafer_MEA_dev_burst_rate: CCTE's Neural Network Formation Assay for Burst Rate, Shafer Lab (AID 2284042). An outline of the steps:
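Exposure ran continuously over 12 days of network development in rat cortical cultures, with compound refreshed during full media changes on DIV 5 and 9. Single-electrode bursts per recording time, well-mean over active electrodes, trapezoidal AUC across days 5–12, fitted downward relative to DMSO.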

Assay [13] is described as follows: CCTE_Shafer_MEA_dev_bursting_electrodes_number: CCTE's Neural Network Formation Assay for Number of Bursting Electrodes, Shafer Lab (AID 2284043; active means hit-call score of the fitted dose curve at least 0.9, where 1 is the maximum;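 on AC50: potency is for loss of bursting electrodes relative to DMSO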). An outline of the steps: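 Rat cortical primary neurons, 48-well MEA, 16 electrodes/well; dosing DIV 0–12, re-dosed with full media change DIV 5, 9. Recordings DIV 5/7/9/12, AxIS adaptive spike detector; bursting electrode = ≥1 burst/2 min. AUC across days; loss of signal vs DMSO.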

Assay [14] in a line: CCTE_Shafer_MEA_dev_per_burst_interspike_interval: CCTE's Neural Network Formation Assay for Burst Interspike Interval, Shafer Lab (AID 2284044). An outline of the steps:
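Readout is the average time between spikes inside single-electrode bursts, taken as a well mean across bursting electrodes. Cortical neurons from rat developed networks on MEA plates under continuous 12-day exposure; recordings on days 5, 7, 9 and 12 were integrated by trapezoidal AUC.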

Assay [15] can be described thus: CCTE_Shafer_MEA_dev_burst_duration_mean: CCTE's Neural Network Formation Assay for Mean Burst Duration, Shafer Lab (AID 2284045). An outline of the steps: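 Rat cortical cultures, 1.5 x 10^5 cells/well with laminin drop; continuous dosing days 0–12, media plus treatment refreshed DIV 5, 9. AxIS adaptive spike detection; mean single-electrode burst duration, AUC over four recordings, negative direction vs DMSO.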

Assay [16] in a line: CCTE_Shafer_MEA_dev_interburst_interval_mean: CCTE's Neural Network Formation Assay for Mean Interburst Interval, Shafer Lab (AID 2284046).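 Further: curve fitted for decrease in interburst interval relative to DMSO.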 An outline of the steps: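 Primary rat cortical neurons on PEI-coated 48-well MEA plates (laminin added with cells at plating) (16 electrodes/well), exposed from plating day 0 with renewal at DIV 5 and 9. Mean inter-burst interval averaged over bursting electrodes, AUC across days 5, 7, 9, 12; DMSO baseline.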

Assay [17] is described as follows: CCTE_Deisenroth_AIME_96WELL_CTox_Active: Cytotoxicity Assessment (CTOX) in CCTE's 96-well Estrogen Receptor Transactivation Assay with AIME metabolic competence (metabolism positive), Deisenroth Lab (AID 2284028; active means hit-call score of the fitted dose curve at least 0.9, where 1 is the maximum). An outline of the steps: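 Cytotoxicity in VM7Luc4E2 breast cells after 24 h exposure to medium from a 2 h metabolic pre-incubation with induced rat hepatic S9 in alginate microspheres; fluorescent live-cell protease readout, 10-point series 0.002–200 uM, n=4.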

Results filed as inconclusive are left out. Active and inactive are the calls of the source. How the source made its calls, unless noted: active means hit-call score of the fitted dose curve at least 0.9, where 1 is the maximum; inactive means score below 0.9.

Sequence of Estrogen receptor (Homo sapiens) (P03372 whole entry, looked up): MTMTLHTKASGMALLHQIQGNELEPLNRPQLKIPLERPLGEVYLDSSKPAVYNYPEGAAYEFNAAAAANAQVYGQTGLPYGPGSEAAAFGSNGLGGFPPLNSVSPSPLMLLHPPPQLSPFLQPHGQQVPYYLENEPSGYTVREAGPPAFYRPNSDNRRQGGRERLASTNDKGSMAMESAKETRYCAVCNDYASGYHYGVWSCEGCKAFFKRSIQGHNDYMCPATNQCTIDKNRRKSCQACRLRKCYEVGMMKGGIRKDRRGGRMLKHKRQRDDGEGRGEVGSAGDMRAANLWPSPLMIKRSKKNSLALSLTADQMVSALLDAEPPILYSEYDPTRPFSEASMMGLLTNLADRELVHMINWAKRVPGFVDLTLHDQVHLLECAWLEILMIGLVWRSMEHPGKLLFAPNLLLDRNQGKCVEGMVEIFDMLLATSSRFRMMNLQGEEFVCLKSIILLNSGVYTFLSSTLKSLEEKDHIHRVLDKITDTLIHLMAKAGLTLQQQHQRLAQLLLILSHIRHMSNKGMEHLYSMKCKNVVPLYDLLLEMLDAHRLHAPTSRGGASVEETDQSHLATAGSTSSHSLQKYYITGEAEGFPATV

What is called AC50 is the concentration at which the activity in the assay is half-maximal. For `CC(=O)NC1(c2cccc(F)c2)CCN(CC[C@@]2(c3ccc(Cl)c(Cl)c3)CN(c3ccccc3)C(=O)CO2)CC1`, the compound was called inactive in assay [1]. Also, the values for the AC50 in assay [2], in assay [3] and in assay [4] were 8.3 µM (active), 1.03 µM (active) and 9.53 µM (active), respectively.

Take `CN1CCC[C@H]1c1cccnc1`: the outcome in assay [1], in assay [2], in assay [4], in assay [5], in [6] and in [7] was inactive. In addition, the call in [8], in [9], in assay [10], in assay [11], in assay [12] and in [13] was inactive. In addition, the outcome in [14], in assay [15] and in assay [16] was inactive. In addition, the AC50 in assay [3] was 0.7 µM (active).

Take `CN(C)C=O`: the compound was called inactive in [1], in assay [2], in assay [3] and in [4].

For the compound `O=C(O)c1ccccc1C(c1ccc(O)cc1)c1ccc(O)cc1`, the compound was called inactive in [1], in assay [2], in [7] and in [9]. Further, the AC50 in [3] was 20 µM (active); in assay [4] it was 7.86 µM (active); in [5], 123 µM (active); in assay [8], 98.9 µM (active); in assay [11] it was 126 µM (active).

For `Oc1cc2ccccc2c2ccccc12`, the call in assay [1], in [2], in assay [3], in [4] and in [11] was inactive. Also, the figures for the AC50 in assay [7] and in assay [9] were 19 µM (active) and 10.3 µM (active), respectively.

On to `O=c1c(-c2ccc(O)cc2)coc2cc(O)ccc12`, for which the compound was classed as inactive in assay [1], in [2], in [3] and in assay [17]. Further, in assay [4], the AC50 was 12.2 µM (active).

Consider `CCCOc1sc(C(=O)N2CCC(c3cc(CN)ccc3F)CC2)c(C)c1Br`, for which the outcome in assay [1], in assay [2], in assay [3] and in [4] was inactive.

On to `OCCC(F)(F)C(F)(F)C(F)(F)C(F)(F)C(F)(F)C(F)(F)C(F)(F)C(F)(F)F`, for which the outcome in [1], in [2], in assay [3], in [4], in assay [5] and in [6] was inactive. Moreover, the compound was classed as inactive in [8], in assay [10], in assay [11], in assay [12], in [14] and in [15]. In addition, in assay [16], the result was inactive. Also, in assay [13], the AC50 was 26 µM (active).

As to `CC(C)(C)c1cc(C(C)(C)C)c(O)c(C(C)(C)C)c1`, the call in [1], in assay [2] and in assay [3] was inactive. In addition, the AC50 in assay [4] was 0.167 µM (active).

On to `CC[C@H](c1ccc(O)cc1)[C@@H](CC)c1ccc(O)cc1`, for which the result in assay [1], in [2], in assay [3] and in assay [4] was inactive.
